Among all 5,700 compounds or so, about 280 (4.9%) were called active. The rule behind the calls is not given here. Only a sample is shown.
Experiment: Plasmodium liver-stage growth inhibition, dose response, imaging, Malaria Box, P. yoelii, HepG2-A16-CD81EGFP (AID 602156)
Conditions: P. yoelii liver stage in HepG2-A16-CD81EGFP

outcome, inactive:
CC(C)(C)CC(=O)NCCCCNc1ccnc2cc(Cl)ccc12, O=C(Nc1ccc(-c2nc3ccccc3[nH]2)cc1)c1cccc(C(=O)Nc2ccc(-c3nc4ccccc4[nH]3)cc2)n1, O=C(Nc1ccc(-c2nc3ccccc3[nH]2)cc1)c1ccc(-c2cccc([N+](=O)[O-])c2)o1, CCc1ccccc1N(CC(=O)NC1CCCCC1)C(=O)CCC(=O)Nc1ccccn1, Oc1ccc(-c2ccccc2)cc1CNC1CCCCC1, CCOC(=O)c1c(C)[nH]c(C)c1S(=O)(=O)N1CCCC(C(=O)N2CCN(c3cccc(C)c3C)CC2)C1 (stereo not given), CC1CN(C(=O)C(Cc2c[nH]c3ccccc23)NC(=O)CCl)CCN1C(=O)Nc1ccccc1 (stereo not given), Cc1ccc(C=Cc2ccc3ccccc3[n+]2C)cc1, COc1ccc(-c2c[n+](CC(=O)c3ccccc3)c3n2CCC3)cc1, COc1ccc(OC)c(-c2ccc(O)c(CNCC(C)c3ccccc3)c2)c1 (stereo not given), Fc1cc(F)c(C2SCCN2C(=S)Nc2cccc(C(F)(F)F)c2)c(F)c1 (stereo not given), COc1cccc2cc(C(=O)Nc3cccc(C(F)(F)F)c3)c(=O)oc12, CC(C)(C)CC(C)(C)Nc1c(-c2ccccc2OC(=O)c2cccc(Br)c2)nc2ccccn12, COc1ccccc1C=CC1=NC(=Cc2ccc(SC)cc2)C(=O)O1, O=C(Cn1cc([N+](=O)[O-])nc1[N+](=O)[O-])N1CCN(c2ccc(F)cc2)CC1, CCOc1ccc(C=C2SC(=Nc3ccccc3)NC2=O)cc1OC, CCOC(=O)C1CCN(C(=O)CN2C(=O)c3ccccc3C2c2c[nH]c3ccccc23)CC1 (stereo not given), N#CC(=Cn1cc(Cc2ccc(Cl)cc2Cl)c2ccccc21)c1nn(CCO)c(N)c1C#N, Cc1nnc2sc(SCc3ccc([N+](=O)[O-])cc3)nn2c1=O, CC1CCN(S(=O)(=O)c2ccc(C(=O)NCc3ccco3)cc2)CC1, CCN1CCCC1CNc1ncnc2c1[nH]c1ccc(C)cc12 (stereo not given), c1ccc(CCCNc2ccnc3cc4ccccc4cc23)cc1, COCCn1c(SCC(=O)c2ccc(C)cc2C)nnc1-c1ccco1, CCN(CC)CCNc1ncnc2c1[nH]c1ccc(Br)cc12, CC(C)CNC(=O)c1cnc(NCCCN2CCCC2)nc1NCC1CCCCC1, CC[n+]1c(/C=C2\Sc3oc4ccccc4c3N2C)ccc2cc(C)ccc21, c1ccc(Nc2nc(NCC3CCCO3)c3ccccc3n2)cc1 (stereo not given), COc1ccccc1N1C(=N)SC(=Cc2ccc(OCc3ccccc3F)cc2)C1=O, CC[N+](CC)=c1scc(-c2ccc([N+](=O)[O-])cc2)s1, COc1cc(C(=O)NCCc2cc3ccccc3[nH]2)ccc1OC1CCN(CC(c2ccccc2)c2ccccc2)CC1, O=C(NCCCCCCCCCCNC(=O)Nc1ccc(C2=NCCCN2)cc1)Nc1ccc(C2=NCCCN2)cc1, COc1ccc(-c2csc3nc(COc4cccc(C)c4)nn23)c(O)c1, CCCCN(C)C(=O)CSc1nc(NCc2ccccc2)c2ccccc2n1, Cc1ccc(N=C2SC(=Cc3c(Cl)cccc3Cl)C(=O)N2c2ccc(C)c(C)c2)cc1C, CCCCCCC(=O)Oc1ccccc1-c1nc2ccccn2c1NC(C)(C)CC(C)(C)C, CN(CCCNc1ccnc2cc(Cl)ccc12)C(=O)c1ccc(Cl)c(Cl)c1, Cc1c(Cl)cccc1NC(=O)C1C(C(=O)O)C2C=CC1C21CC1 (stereo not given), CCCCCCN(C(=O)c1ccccc1)C(CC)c1nc2ccccc2c(=O)n1-c1ccccc1OC (stereo not given), CCCCCN(C(=O)c1ccc(Br)cc1)C(CC)c1nc2ccccc2c(=O)n1-c1ccccc1OC (stereo not given), O=c1c2c(nc3cc(-c4ccc(Cl)cc4)[nH]n13)CCCC2, O=c1c2c(nc3cc(-c4ccc(-c5ccccc5)cc4)[nH]n13)CCCC2, Cc1cccc(OCC(=O)Nc2cccc(NC(=O)COc3cccc(C)c3)n2)c1, CCc1ccc(C(C)=NNc2nc(-c3ccccc3)cc(=O)[nH]2)cc1, Cc1cccc(NS(=O)(=O)c2ccc3[nH]c(=O)ccc3c2)c1C, COc1cc(/C=C(\C#N)c2nc3ccccc3[nH]2)ccc1OCc1ccc(C)cc1, Clc1ccc(Nc2nc(Nc3ccc(Cl)cc3)c3ccccc3n2)cc1, CCc1ccc(-n2c(C(CC)N(CCc3ccccc3)C(=O)c3cc(OC)cc(OC)c3)nc3ccccc3c2=O)cc1 (stereo not given), CCCCCCN(C(=O)COCc1ccccc1)C(C)c1nc2ccccc2c(=O)n1-c1cccc(Cl)c1C (stereo not given), Cc1ccc2c(c1)c(-c1ccccc1)c(-c1ccccc1)n2CC(O)CN1CCN(Cc2ccccc2)CC1 (stereo not given), CC1CC(C)CN(c2ccc([N+](=O)[O-])cc2-c2nn[nH]n2)C1 (stereo not given), COc1ccc(C=NNc2nc3ccc(Cl)cc3[nH]2)cc1OC, COc1ccc(C=C2SC(=N)N(c3ccc4c(c3)OCO4)C2=O)cc1OC, COc1ccc(C(OCC(=O)N2CCN(Cc3ccccc3)CC2)c2ccccc2)cn1 (stereo not given), O=C(Nc1ccc(C2=NCCN2)c(Cl)c1)c1cccc(C(=O)Nc2ccc(C3=NCCN3)c(Cl)c2)c1, CC1CC(C)CN(S(=O)(=O)c2ccc(C(=O)Nc3ccc(-c4nc5ccccc5o4)cc3)cc2)C1 (stereo not given), Cc1ccc2cc3c(N)c4cccc(C)c4nc3nc2c1, CCOc1ccc(Nc2[nH]c(=O)sc2C2=c3cc(Br)ccc3=NC2=O)cc1, Cc1ccc(O)c(NC(=O)c2cnn3c(C(F)(F)F)cc(-c4ccc(F)cc4)nc23)c1, O=C(C=Cc1cccnc1)C12CC3CC(CC(C3)C1)C2, O=C1NN(c2ccccc2)C(=O)C1=C1C(=O)N(Cc2cccc3ccccc23)c2ccccc21, Cc1cc2ncn(N=Cc3cccnc3)c2cc1C, CCOC(=O)c1c(C)n(-c2ccccc2)c2ccc(OC(=O)c3ccccc3NC(=O)CC)cc12, CC(C)=CCCC(C)=CCCC(C)NCCN1CCNCC1 (stereo not given), C=CCNC(=O)c1ccc2c(c1)N=CN(CCOc1ccccc1)C2, Cn1c(SCC2CCCO2)nnc1C1CCN(C/C=C/c2ccccc2)CC1 (stereo not given), Cc1cc(S(=O)(=O)N2CCN(Cc3ccccc3)CC2)ccc1-n1cnnn1, COc1ccc(S(=O)(=O)ON=C2C=C(C(C)C)C(=O)C=C2C)cc1, COc1ccc(NC(=O)C2c3ccccc3C(=O)N(CC(C)C)C2c2cccs2)cc1OC (stereo not given), COc1ccc(NC(=O)/C=C/c2ccccc2Cl)cc1, O=C1CC(c2ccccc2)CC2=C1C(c1cc(F)ccc1F)Nc1ccccc1N2 (stereo not given), CCCCCCCCCC(=O)N1CCN(C(CC)c2nc3ccccc3c(=O)n2C)CC1 (stereo not given), CCC(NC1CCCCC1)c1nc2ccccc2c(=O)n1C (stereo not given), CC(c1nc2ccccc2c(=O)n1-c1ccc(Br)cc1)N1CCN(S(=O)(=O)c2ccc3ccccc3c2)C(C)C1 (stereo not given), CCCCC(CC)C(=O)N1CCN(C(C)c2nc3ccc(Cl)cc3c(=O)n2C)CC1 (stereo not given), CC(c1nc2ccc(Cl)cc2c(=O)n1C)N1CCN(C(=O)C(C)(C)C)CC1 (stereo not given), CCCCCCCCC(=O)N1CCN(C(CC)c2nc3ccccc3c(=O)n2C)CC1 (stereo not given), COc1ccc(/C=C2\N=C(c3ccc(Cl)cc3)N(c3ccccc3)C2=O)cc1OC, O=C(NCCCNC(=O)Nc1cccc(C2=NCCN2)c1)Nc1cccc(C2=NCCN2)c1, CC(C)c1ccc(NC(=O)C=Cc2ccccc2Cl)cc1, COC(=O)c1sccc1S(=O)(=O)N1CCCC(c2[nH]ncc2-c2ccccc2)C1 (stereo not given), Cc1cccc(Nc2nc3nonc3nc2NN=Cc2cccs2)c1C, O=C(NCCC(c1ccccc1)c1ccccc1)c1cccc([N+](=O)[O-])c1, COC(=O)c1ccc(C=NNc2cc(C)nc3ccc(OC)cc23)cc1, O=S(=O)(/C=C/c1ccccc1)NCCCCNc1ccnc2cc(Cl)ccc12, CCN(CC)Cc1cc(Nc2nc3ccccc3[nH]2)cc(CN(CC)CC)c1O, CC[n+]1c(C=C2Sc3ccccc3N2C)ccc2ccc(C)cc21, O=C(CNCCc1ccccc1)NC(c1ccccc1)c1ccccc1, O=C(c1c2c(nc3ccccc13)CCC2)N1CCc2ccccc21, O=C(O)c1cc([N+](=O)[O-])ccc1Oc1cncc(Cl)c1, CCCN(CCC)CC(O)COc1ccccc1C(=O)Nc1ccccc1 (stereo not given), CCn1c(SCC(=O)N(c2ccccc2)c2ccccc2)nc2sc3c(c2c1=O)CCN(C)C3, Cc1cccc(CCNc2cc(C)nc3ncnn23)c1, COc1ccccc1N1CCN(C(=O)Nc2ccc3ccccc3c2)CC1, Oc1ccc(-c2cnccn2)cc1CNC1CCN(Cc2ccccc2)CC1, CC1(C)C2CCC1(C)C(NCc1ccccc1O)C2 (stereo not given), COc1ccc(OC)c(-c2ccc(O)c(CNCc3ccccc3OC)c2)c1, COc1ccc(CNC(=O)C2CNCC2c2ccc(C(F)(F)F)cc2)cc1 (stereo not given), COc1cccc(CNC(=O)[C@@H]2CNC[C@H]2c2ccc(C(F)(F)F)cc2)c1, CCCCCN1/C(=C\C=C\c2n(CC)c3cc(Cl)c(Cl)cc3[n+]2CCCCC)N(CC)c2cc(Cl)c(Cl)cc21, COc1ccc(-c2cc(C(=O)NCc3cccnc3)no2)cc1OC
